This is a sample that favours compounds with a hit; in the whole collection about 3.3% have one here.
Tb PYK inh: blocks Trypanosoma brucei pyruvate kinase. TbPYK enzyme, Kinase-Glo Plus ATP luminescence, 45 min. AID 624173. 0.12% of 410,000 active. Potency, µM (top dose mostly 76.8 µM), for the others: top-dose activity, negative = inhibition, actives largely listed as inhibitors; further: on the % scale 0 is the no-effect control and ±100 the full control effect; nearly all actives have a fitted effect of over 50% in size
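T. brucei PYK with substrate was exposed to pin-transferred compounds across a concentration series, then started with 130 uM ADP (final). After 45 min at room temperature, Kinase-Glo Plus luminescence was read, normalized and curve-fitted.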
SARS PLpro yeast: SARS-CoV PLP inhibition in yeast. S. cerevisiae expressing SARS-CoV PLpro, growth rescue. Potency, µM (doses to about 32.9 µM), inactives show at the highest dose activity, positive = growth rescue, actives largely listed as activators. 0.19% of 330,000 active; calls by dose curve; further: 0% is about no effect; nearly all actives have a fitted effect of over 55% in size
LmPK inh: inhibitors of Leishmania mexicana pyruvate kinase; Potency, µM (titrated, usually from 57.5 µM), for the others: at the highest dose activity change, negative = inhibition, actives largely listed as inhibitors; Q27686; 0.37% of 290,000 active; purified LmPK, Kinase-Glo ATP luminescence, 1 h; further: on the % scale 0 is the no-effect control and ±100 the full control effect
Target sequence (Q27686 whole entry, looked up): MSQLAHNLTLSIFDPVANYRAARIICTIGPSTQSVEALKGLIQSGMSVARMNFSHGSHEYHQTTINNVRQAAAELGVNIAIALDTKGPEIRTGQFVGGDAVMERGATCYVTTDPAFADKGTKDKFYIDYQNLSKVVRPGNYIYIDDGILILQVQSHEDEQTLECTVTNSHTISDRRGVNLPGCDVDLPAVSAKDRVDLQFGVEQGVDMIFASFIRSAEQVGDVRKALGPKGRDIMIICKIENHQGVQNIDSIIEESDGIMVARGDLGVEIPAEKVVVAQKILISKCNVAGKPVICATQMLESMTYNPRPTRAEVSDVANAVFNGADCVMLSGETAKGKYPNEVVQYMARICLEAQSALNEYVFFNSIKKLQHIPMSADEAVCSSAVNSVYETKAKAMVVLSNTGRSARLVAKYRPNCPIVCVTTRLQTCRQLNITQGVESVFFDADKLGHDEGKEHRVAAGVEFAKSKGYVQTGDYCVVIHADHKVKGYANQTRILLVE
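0.1 nM LmPK, 0.5 mM PEP, 0.1 mM ADP; 50 mM imidazole pH 7.2, 7 mM MgCl2, 50 mM KCl; 1 h RT. Kinase-Glo luminescence readout, normalized to no-enzyme (full inhibition) and uninhibited wells.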
NS1 function inh: influenza NS1 inhibition. Potency, µM (titrated, usually from 46.1 µM), for the others: at the top dose activity, positive = more growth. 0.4% of 270,000 active; calls by dose curve; further: actives are rising curves; nearly all actives have a fitted effect of over 50% in size
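S. cerevisiae expressing influenza A NS1, grown in glucose, washed, then diluted 1:100 into pH 6.0 -URA galactose medium with 23 nl compound. Growth recovery read as OD600; NS1-free strain serves as control.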
Sm TGR inh: S. mansoni TGR enzyme inhibition; Q962Y6; purified TGR, DTNB reduction, TNB absorbance 405 nm; Potency, µM (top dose mostly 114 µM), without a hit: top-dose activity change, negative = inhibition, hits mostly inhibitors; 3% of 360,000 active; further: on the % scale 0 is the no-effect control and ±100 the full control effect; nearly all actives have a fitted effect of over 60% in size
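Kinetic colorimetric format: TGR-catalysed, NADPH-driven DTNB reduction monitored via TNB absorbance. Enzyme dispensed at 20 nM; compound exposure 15 min at room temperature before reaction start.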
RE007 growth inh: less growth of the S. pombe RE007 Vpr strain. 0.21% of 360,000 active. S. pombe RE007 Vpr strain, BacTiter-Glo ATP luminescence, 24 h. Potency, µM (highest dose often 92.2 µM), for the others: at the highest dose activity change, negative = less growth, hits mostly inhibitors; active means well fitted falling curve with a large enough effect; inconclusive means small, poorly fitted or top-dose-only effect; inactive means no such curve, though single readings can be large or run the other way; further: on the % scale 0 is the no-effect control and ±100 the full control effect; nearly all actives have a fitted effect of over 50% in size
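Fission yeast strain RE007, carrying one chromosomally integrated HIV-1 vpr copy, was seeded at OD 0.01 in PMG+AL medium with 23 nL pinned compound. After 24 h at 30 °C and 99% humidity, viability was read by BacTiter-Glo luminescence.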
Numbers without * were called inactive; ? = inconclusive; nt = not tested or not shown; [ ] = remark or other dose. Unless noted, the call rests on the fitted dose curve; in most records, active means well fitted curve in the direction sought with a large enough effect; inconclusive means small, poorly fitted or top-dose-only effect, or another doubt; inactive means no such curve, though single readings can be large; an effect the other way counts as inactive or inconclusive. Potency means the concentration at half of the fitted maximal effect.

SMILES | Tb PYK inh | SARS PLpro yeast | LmPK inh | NS1 function inh | Sm TGR inh | RE007 growth inh
COc1ccc(-c2nc(CS(=O)CC(=O)NCCc3ccc(Cl)cc3)c(C)o2)cc1OC (stereo not drawn) | -5% | nt | nt | nt | ? | nt
CCCCCCCNC(=O)C1(CC2CC(c3cccc(Br)c3)=NO2)CCN(C(=O)OC(C)(C)C)CC1 (stereo not drawn) | -10% | -3% | -1% | ? | -4% | 3%
CCCCNC(=O)CSc1nc2nc(C)c(Cc3c(F)cccc3Cl)c(C)n2n1 | -3% | nt | nt | nt | -5% | nt
COc1cccc(CCNC(=O)C2CCC(=O)N(Cc3cccc(OC)c3)C2)c1 (stereo not drawn) | -9% | -2% | -2% | 1% | 4% | 7%
COCCn1c(SCC(=O)c2c(C)[nH]c3ccccc23)nc2cc(C(=O)NC(C)C)ccc2c1=O | -8% | nt | nt | nt | 35µM* | nt
Cc1c(Cl)cccc1NC(=O)CN1C(=O)COc2ccc(S(=O)(=O)N3CCCCCC3)cc21 | 6% | nt | nt | nt | -1% | nt
O=C(Nc1ccc([N+](=O)[O-])cc1)C(=O)Nc1cccc(C(=O)O)c1 | ? | -1% | 25µM* | -2% | 9% | ?
CCCC(=O)OCc1cnc(C)c2oc(=O)c(C(=O)Nc3ccccc3)cc12 | -1% | nt | nt | nt | 0% | nt
O=Nc1c(O)n(Cc2ccc(Cl)cc2Cl)c2ccccc12 | -2% | -40% | -1% | -81% | 22% | 22µM*
Cc1ccc2[nH]c(=O)c(C(c3nnnn3CC3CCCO3)N3CCOCC3)cc2c1 (stereo not drawn) | -4% | 4% | 0% | -2% | -3% | ?
COc1cccc(CSc2nnc(-c3ccco3)n2C)c1 | 3% | 1% | 3% | -69% | 40µM* | -1%
COc1ccc(-c2nc(S(=O)(=O)c3ccc(C)cc3)c(N3CCCCC3)o2)cc1 | 3% | nt | nt | nt | 10µM* | nt
Cc1oc(-c2cccs2)nc1CN1CCN(Cc2ccc(F)c(F)c2)C(CCO)C1 (stereo not drawn) | -5% | 0% | -3% | -1% | -29% | -6%
Cc1cc(/C=C2\SC(=O)N(CC(=O)Nc3ccccc3F)C2=O)c(C)n1C | -4% | 1% | -4% | nt | 25µM* | 10%
Cc1cccc(NC(=O)c2sc3nc(-c4ccccc4)cn3c2C)c1C | 2% | nt | nt | nt | -7% | nt
COc1cc(CNc2ccccc2SC)ccc1O | -26% | 2% | 0% | -19% | 2.2µM* | -5%
O=C(CCS(=O)(=O)c1ccc2c(c1)NC(=O)CS2)NCCc1ccccc1 | 5% | -5% | -6% | -1% | 32µM* | 0%
Cc1ccc(-c2nc3ccccc3n2C)o1 | ? | -29% | 14µM* | -120% | 16µM* | 40µM*
O=C(NCCCc1ccccc1)c1cccc(Br)c1 | 1% | nt | nt | nt | nt | -21%
Clc1nssc1=Nc1ccccc1 | ? | 1% | -17% | nt | ? | ?
COc1ccc(-c2nc(CS(=O)CC(=O)NCc3ccc(Cl)cc3)c(C)o2)cc1OC (stereo not drawn) | -5% | -2% | 8% | -7% | 45µM* | -22%
COc1ccc(COC(=O)CCS(=O)(=O)c2ccc(C)cc2)cc1 | -1% | nt | nt | nt | -20% | 8%
CCOc1ccc(C(=O)Nc2ccc(C(=O)OCc3cc(=O)n4c(C)csc4n3)cc2)cc1 | 1% | nt | nt | nt | -9% | nt
O=C1CCCN1CCCNc1nc(NCc2cccs2)nc2ccsc12 | -5% | nt | nt | nt | nt | ?
Cc1cccc(CNC(=O)CSCc2cnn(-c3ccccc3)c2-n2cccc2)c1 | -8% | nt | nt | nt | 3% | nt
SMILES | Tb PYK inh | SARS PLpro yeast | LmPK inh | NS1 function inh | Sm TGR inh | RE007 growth inh
O=C(CSc1ccc(-c2cccs2)nn1)Nc1cccc(F)c1 | 1% | nt | nt | nt | -4% | nt
CCCCCCOc1ccc(C(=N)N(CCCC)CCCC)c2ccccc12 | -6% | nt | nt | nt | nt | nt
O=C(Cn1c(=O)oc2cc(S(=O)(=O)NCc3ccccc3)ccc21)N(CCO)Cc1ccccc1 | -5%[15.4 µM] | nt | nt | nt | -1% | nt
N#CC1=C2SCN(C3CCCCC3)CN2C(=O)CC1c1ccc(Br)cc1 (stereo not drawn) | ? | nt | nt | nt | 10µM* | nt
Cc1nc2sc(C(c3ccco3)N3CCC(C)CC3)c(O)n2n1 (stereo not drawn) | -16% | 0% | -4% | -111% | 45µM* | -7%
CC1(C)Cc2c(c(-c3ccco3)[nH]c(=O)c2C#N)CS1 | -4% | 6% | 5% | 13% | 32µM* | -27%
COc1ccccc1N1CCN(Cc2ccc(-c3ccccc3[N+](=O)[O-])o2)CC1 | -2% | -4% | -4% | -6% | 25µM* | -10%
Cc1cc(C)nc(N/N=C/C2=C(N3CCOCC3)C(=C\c3ccc(Cl)cc3)/CC2)n1 | -12% | 19% | -1% | 25% | 32µM* | -6%
C=CCNC(=O)c1ccc(C2SCC(=O)N2Cc2ccco2)cc1 (stereo not drawn) | -13% | -2% | 4% | nt | 28µM* | -8%
Cc1ccc2c(n1)Oc1ccc(C(C)C(=O)OCC(=O)N(C)C)cc1C2 (stereo not drawn) | -12% | nt | nt | nt | nt | nt
CCc1ccc(CNC(=O)C2CCCN(S(=O)(=O)c3ccc4c(ccn4C)c3)C2)cc1 (stereo not drawn) | 0% | nt | nt | nt | 0% | nt
Cc1ccc(/C=C/C(=O)Nc2ccc(S(N)(=O)=O)cc2)o1 | ? | 1% | -16% | 1% | 7.9µM* | -4%
Cc1[nH]c2ccccc2c1C(c1ccncc1)N1CCCCC1 (stereo not drawn) | -10% | 5% | 2% | nt | 1.8µM* | 13%
CC(CCO)Nc1nc2c(c(=O)n(C)c(=O)n2C)n1Cc1ccc(Br)cc1 (stereo not drawn) | -1% | nt | nt | nt | 0% | nt
CCOc1cc(C2C(C(=O)OC)=C(C)NC3=C2C(=O)c2ccccc23)c(Br)cc1OC (stereo not drawn) | 0% | nt | nt | nt | 15% | nt
O=C(c1ccco1)N1CCN(C(=O)c2cc(Cl)nc3ccccc23)CC1 | -6% | 8% | nt | nt | 1% | -12%
N#CC1=C(N)OC2=C(CCC/C2=C/c2ccoc2)C1c1ccoc1 (stereo not drawn) | nt | -5% | 7% | -33% | 18µM* | nt
COc1ccc(-c2nnc(SCc3ncc(-c4ccccc4)o3)o2)cc1 | -12% | 0% | -2% | 1% | 40µM* | 17%
O=C(c1ccc2c(c1)N(Cc1c(F)cccc1Cl)C(=O)c1ccccc1S2)N1CCOCC1 | 3% | nt | nt | nt | -1% | nt
S=C(NCc1ccco1)Nc1ccccc1Cl | -11% | 0% | -5% | 0% | 7.9µM* | -7%

Screens as filed in PubChem BioAssay.
